High-throughput results deposited in PubChem BioAssay by National Center for Advancing Translational Sciences (NCATS).
Compounds with a hit are over-represented: about 2.6% of the library has one in this group of screens.
Cruzain noTriton – blocks cruzain activity in detergent-free assay; purified cruzain, Z-FR-AMC fluorescence, no detergent; Potency, µM, inactives show max response, negative = inhibition, usual class: inhibitors; 200,000 compounds, 2.3% hits; AID 1476;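 further: plate controls were enzyme without inhibitor for no effect and buffer without enzyme for full effect; nearly all actives have a fitted effect of over 40% in size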
Target sequence (P25779 123-467 limits assumed): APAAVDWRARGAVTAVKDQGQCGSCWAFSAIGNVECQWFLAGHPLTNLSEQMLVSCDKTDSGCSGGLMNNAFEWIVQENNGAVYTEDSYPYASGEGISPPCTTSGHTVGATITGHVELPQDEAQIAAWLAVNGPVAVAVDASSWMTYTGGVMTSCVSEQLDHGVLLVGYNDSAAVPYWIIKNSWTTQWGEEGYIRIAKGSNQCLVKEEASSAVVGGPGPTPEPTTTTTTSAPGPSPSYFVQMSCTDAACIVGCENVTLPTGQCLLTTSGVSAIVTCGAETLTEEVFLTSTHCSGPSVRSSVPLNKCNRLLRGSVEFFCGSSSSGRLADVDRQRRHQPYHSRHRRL
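Purified cruzain at 1.5 nM, pre-incubated 15 min with compound at room temperature in 100 mM sodium acetate pH 5.5, 5 mM DTT, 0.00005% Triton X-100. Reaction started with 2 uM Z-FR-AMC; AMC fluorescence increase over 60 s gives rate.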
Cruzain inh Det – inhibitors of Trypanosoma cruzi cruzain with detergent. 200,000 compounds, 0.43% hits. AID 1478. purified cruzain, Z-FR-AMC fluorescence, 0.01% Triton. Potency, µM, inactives show max response, negative = inhibition, most hits filed as inhibitors;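 further: plate controls were neutral wells for no effect and buffer without enzyme for full effect; nearly all actives have a fitted effect of over 40% in size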
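Z-FR-AMC hydrolysis (2 uM substrate) by cruzain (1.5 nM) monitored kinetically at ex 360/em 450 nm after 15 min room-temperature compound exposure; 0.01% Triton X-100, pH 5.5, 5 mM DTT.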
The depositor's hits bear a star; ? = inconclusive; ! = not active in a repeat. The call rests on the fitted dose curve; in most records, active means well fitted curve in the direction sought with a large enough effect; inconclusive means small, poorly fitted or top-dose-only effect, or another doubt; inactive means no such curve, though single readings can be large; an effect the other way counts as inactive or inconclusive. Potency means the concentration at half of the fitted maximal effect.

SMILES	Cruzain noTriton	Cruzain inh Det
CCC(C(=O)NC1CCCC1)n1c(SCc2cccc(C)c2)nc2ccncc21 (configuration not stated)	1%	-15%
CCOC(=O)Cn1nc(-c2ccccc2)nc1-c1ccccc1	4%	-3%
COc1cc(OC)c2c(c1)OC(=O)CC2c1ccccc1OC (configuration not stated)	-14%	0%
COc1ccc(C(=O)Nc2nc3c(s2)CCc2cc(OC)ccc2-3)cc1	-73%	-14%
Cc1cc(-c2csc(NC(=O)c3ccc(S(=O)(=O)N(C)C)cc3)n2)c(C)n1-c1ccccc1	16µM*	-5%
CCc1nn2c(=O)cc(COC(=O)c3ccccc3NC(=O)COc3ccc(C)c(C)c3)nc2s1	-1%	0%
CN(C)S(=O)(=O)c1ccc(N2CCCC2)c(C(=O)Nc2nc3c(ccc4ccccc43)s2)c1	7.9µM*	-4%
Cc1cc(C(=O)COC(=O)CC2Sc3ccccc3NC2=O)c(C)n1-c1ccccc1 (configuration not stated)	?	-11%
O=C(Nc1cnn(C23CC4CC(CC(C4)C2)C3)c1)c1cc(-c2ccccc2)on1	?	-7%
O=C(NNC(=O)c1sc2cccc(Cl)c2c1Cl)Nc1ccccc1	10µM*	2%
COc1cccc(N2CCN(C(=O)C3CCC(CNS(=O)(=O)c4ccc(Br)s4)CC3)CC2)c1 (configuration not stated)	8%	-2%
Cc1nnc(N2CCCC(C(=O)Nc3cccc(C(F)(F)F)c3)C2)c2nn(-c3ccccc3)c(C)c12 (configuration not stated)	8%	-7%
O=C(Nc1cc(Sc2ccccn2)cc([N+](=O)[O-])c1)c1cccc(Cl)c1	?	-7%
N#Cc1c(NC(=O)CSc2nc3c(c(C(F)(F)F)n2)CCc2ccccc2-3)sc2c1CCCC2	7.9µM*	-3%
N#Cc1c(NC(=O)CN2CCOCC2)oc(-c2ccccc2)c1-c1ccccc1	?	-7%
Cc1ccc(N2C(=O)CS(=O)(=O)C23C(=O)N(C)c2ccccc23)cc1F (configuration not stated)	-25%	-2%
Cn1c(C(=O)N2CCN(c3nc4ccccc4s3)CC2)cc2sccc21	-22%	-16%
COc1ccc(OC)c(NC(=O)c2cc(C3CC3)nc3c2c(C)nn3-c2ccc(C)cc2)c1	-3%	0%
CCC(C)S(=O)(=O)c1oc(-c2ccc(F)cc2)nc1S(=O)(=O)c1ccc(F)cc1 (configuration not stated)	1%	-6%
CCc1nnc(NC(=O)c2ccc(Cl)c(S(=O)(=O)N3CCc4ccccc43)c2)s1	13µM*	-5%
O=C(Nc1ccc(F)cc1F)N1CCc2c(sc3c2CCCC3)C1c1ccc(F)cc1 (configuration not stated)	1%	-1%
O=C(Nc1ccc(C(=O)N2CCN(c3ccc(Cl)cc3)CC2)cc1)c1nsc2ccccc12	-10%	-2%
CCOc1cccc(C(=O)NC(=S)Nc2ccc(N3CCCC3)cc2)c1	32µM*	?
CCOc1ccc2nc(N3C(=O)/C(=C/c4ccccc4)NC3=S)sc2c1	13µM*	-2%
COc1ccc(/C=N/NC(N)=S)cc1OC(=O)c1ccccc1	?	-28%
SMILES	Cruzain noTriton	Cruzain inh Det
c1ccc(-c2nc(CSc3nnnn3-c3ccccc3)cs2)cc1	-2%	-1%
Cc1noc(C)c1C(=O)N1CCC2(CCCN(Cc3ccc(C#N)cc3)C2)CC1	-7%	7%
N#C/C(=C\Nc1ccc2c(c1)OCCO2)c1nc(-c2ccccc2)cs1	?	-3%
O=C(c1ccccc1Cl)n1nc(-c2ccco2)nc1NCc1cccs1	5%	-3%
COCCNC(=O)c1c(-c2ccccc2)c(-c2ccccc2)nn(C)c1=O	9%	-1%
Oc1cc(O)c2c(c1)O[C@H](c1ccc(O)c(O)c1)[C@@H](O)C2	16%	2%
O=C(Nc1ccc(Cl)cc1)C1CCN(S(=O)(=O)c2ccc(Br)s2)CC1	-26%	-6%
CN1C(=O)C(=Cc2ccccc2Oc2ccc(Cl)c(F)c2)C(=O)N(C)C1=O	7%	-1%
O=C(Nc1ccccc1)Nc1nnc(/C=C/c2ccccc2Cl)s1	25µM*	-4%
O=C(CCN1C(=O)COc2ccccc21)NCc1ccco1	-7%	1%
CCn1c(SCC(=O)Nc2sc3c(c2C#N)CCCC3)nnc1-c1ccncc1	?	-10%
Cc1cc(C)c2sc(NNC(=O)c3ccc(S(=O)(=O)N4CCc5ccccc5C4)cc3)nc2c1	6.3µM*	4%
COc1ccc(-c2cn(/N=C/c3ccc(Cl)cc3Cl)c(N)n2)cc1	7.9µM*	-21%
O=C(Nc1cccc(C(=O)N2CCN(c3ccc(Cl)cc3)CC2)c1)c1nsc2ccccc12	20µM*	0%
[Cl-].[Cl-].[Hg+2]	-8%	1%
COC(=O)c1ccc(NC(=O)CCc2c(C)nc3c(c(C)nn3C(C)(C)C)c2C)cc1	?	-8%
CCCOc1ccc(-c2nc(C#N)c(N3CCc4ccccc4C3)o2)cc1	-92%	25µM*
Cc1ccc(C)c2[nH]c(=O)c(CN(Cc3cccs3)C(=S)NCc3ccco3)cc12	20µM*	-2%
COc1ccc(-n2c(=O)c3c(c4cc(OC)ccc4n3C)n(Cc3c(F)cccc3Cl)c2=O)cc1	9%	-2%
CCN1CCc2c(sc(N)c2C#N)C1	-5%	-3%
Cc1ccc(CNC(=O)C(=O)Nc2c3c(nn2-c2ccc(F)cc2)CSC3)cc1	13µM*	-1%
CCOc1cc2c(C#N)c(N3CCCCC3)nc(N)c2c(N)n1	-11%	-9%
CCn1nc(-c2cccs2)nc2c(=O)n(C)c(=O)nc1-2	2µM*	2.2µM*
CC1CN(C(=O)CCC(=O)Nc2cc(F)ccc2F)c2ccccc2S1 (configuration not stated)	-5%	-7%
C/C(=N\NC(=O)CNc1cccc(C)c1)c1ccc(Br)s1	-12%	-11%
SMILES	Cruzain noTriton	Cruzain inh Det
O=C(Nc1ccc(N=Nc2ccccc2)cc1)c1ccc(Cl)cc1Cl	13µM*	7%
O=C(NNS(=O)(=O)c1ccccc1)c1cc2cc3ccccc3nc2s1	-7%	-7%
Cc1cccc(NC(=O)c2cc3c(=O)n(Cc4cccnc4)ccc3nc2C)c1	?	-4%
Cc1ccc(-c2cc3nc(-c4ccccc4)cc(N)n3n2)cc1	25µM*	7%
CN1CCN(c2ncc3nc(-c4cccs4)c(=O)n(CCC#N)c3n2)CC1	-5%	-2%
CCOc1ccccc1NC(=O)c1c(NCc2ccc(C)o2)sc2c1CCCCC2	-12%	-7%
Cc1ccc2c(CC(=O)Nc3ccc(S(=O)(=O)N4CCCCC4)cc3)coc2c1	25µM*	-7%
C[C@@H]1CCC[C@H](C)N1	-1%	0%
Cc1ccc(NC(=O)c2sc3ccccc3c2Cl)nc1	-11%	0%
CS(=O)(=O)N1CCN(c2ccccc2NC(=O)c2ccc(-c3ccc(Br)cc3)o2)CC1	25µM*	-3%
CC(C)n1cc(/C=C2/SC(=O)N(CC(=O)Nc3ccc4c(c3)OCO4)C2=O)c2ccccc21	10µM*	2%
CCCCCn1c(CNC(=O)c2cccs2)nc2ccccc21	17%	-5%
CCN(CC)c1ccc(C2C(C(N)=O)=C(C)Nc3nc(SCc4ccccc4Cl)nn32)cc1 (configuration not stated)	-14%	-1%
